Among all 370,000 compounds or so, about 520 (0.14%) were called active. For the sample, actives were picked, then their nearest neighbours and some compounds at random. A number with no mark means an inactive call. Rule as the data show it: active = activation above about 40%; inactive = the rest.

Our source for the activation values is PubChem BioAssay AID1671463 (Sanford-Burnham Center for Chemical Genomics, 2021).

This test deals with Atrial natriuretic peptide receptor 1 (Homo sapiens) (UniProt P16066). The experiment in a line: GC-A stimulated cGMP production enhancers – HEK293 GC-A cells, cGMP TR-FRET, EC30 ANP, primary screen (AID 1671463). Conditions: at 10 µM, active compounds read high, 0% at EC30 ANP, 100% saturating ANP. (Time-resolved FRET reads energy transfer from a long-lived donor to a nearby acceptor.)
Chain of Atrial natriuretic peptide receptor 1 (Homo sapiens) (P16066 whole entry, looked up): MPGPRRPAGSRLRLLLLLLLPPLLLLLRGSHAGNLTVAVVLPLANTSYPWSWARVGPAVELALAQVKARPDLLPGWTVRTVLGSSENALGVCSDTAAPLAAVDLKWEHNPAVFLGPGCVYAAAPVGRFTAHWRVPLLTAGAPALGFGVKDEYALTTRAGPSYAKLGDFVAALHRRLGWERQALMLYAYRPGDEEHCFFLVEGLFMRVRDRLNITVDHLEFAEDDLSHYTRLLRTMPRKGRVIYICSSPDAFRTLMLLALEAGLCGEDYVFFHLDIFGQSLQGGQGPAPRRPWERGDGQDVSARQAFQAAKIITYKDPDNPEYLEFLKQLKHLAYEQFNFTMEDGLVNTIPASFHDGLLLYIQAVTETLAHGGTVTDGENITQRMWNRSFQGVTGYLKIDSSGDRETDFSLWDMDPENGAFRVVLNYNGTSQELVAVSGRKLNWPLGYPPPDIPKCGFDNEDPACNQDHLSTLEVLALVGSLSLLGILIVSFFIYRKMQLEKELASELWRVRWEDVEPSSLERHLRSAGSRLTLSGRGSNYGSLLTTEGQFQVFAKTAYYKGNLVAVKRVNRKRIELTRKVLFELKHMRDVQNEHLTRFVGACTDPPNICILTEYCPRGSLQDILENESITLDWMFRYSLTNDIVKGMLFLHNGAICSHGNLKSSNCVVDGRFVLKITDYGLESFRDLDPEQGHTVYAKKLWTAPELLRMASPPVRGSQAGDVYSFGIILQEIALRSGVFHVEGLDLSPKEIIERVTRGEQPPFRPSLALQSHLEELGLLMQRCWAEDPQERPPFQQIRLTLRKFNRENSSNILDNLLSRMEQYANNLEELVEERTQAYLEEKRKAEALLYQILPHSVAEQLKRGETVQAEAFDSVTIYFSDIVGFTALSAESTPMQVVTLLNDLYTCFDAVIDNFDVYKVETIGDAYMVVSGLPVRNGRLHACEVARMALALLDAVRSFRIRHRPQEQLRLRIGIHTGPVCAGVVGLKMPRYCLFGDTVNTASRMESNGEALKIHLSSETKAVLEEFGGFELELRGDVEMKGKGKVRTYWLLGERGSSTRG
For `COC(=O)COc1ccc2c(=O)c(Oc3ccccc3Br)coc2c1`, the activation is 46.5% (active). With `C=CCOc1ccc(/C=N/n2cncn2)cc1OC` the figure was 7.58%; with `COC(=O)c1ccc(C2C3=C(Nc4nnnn42)c2ccccc2OC3)cc1` (stereo not given), 1.48%; with `C=CCOc1ccc(Cl)cc1CNCCCN1CCOCC1`, -6.85%.

`COc1ccc(NC(=O)C(CC(C)C)NC(=O)C2CCC(C)CC2)cc1` (stereo not given): the activation is -0.39%.

In the case of `CCc1ccc(Oc2coc3cc(OC(=O)c4cc5ccccc5oc4=O)ccc3c2=O)cc1`, the activation was -3.3%. As for `O=C(c1ccc(F)c(S(=O)(=O)N2CCOCC2)c1)N(CCc1ccccc1)Cc1ccccc1`, the figure is -3.51%; as for `COCCCNC(NC(=O)c1ccc(OC)cc1)C(Cl)(Cl)Cl` (stereo not given), -6.96%. On to `COc1cc2c(cc1OC)/C(=C/C(=O)c1ccc(NC(C)=O)cc1)NCC2`, for which the activation was 6.02%. As for `O=C(CCC1CCCN(Cc2ccc(O)c(Cl)c2)C1)NCc1ccccc1F` (stereo not given), the figure is 3.25%; as for `C=CCOc1ccc(/C=N/NC(=O)C(C)Sc2ccccn2)cc1OCC` (stereo not given), 1.12%; as for `CCCSc1nsc(N)n1`, -1.07%. On to `CCCCCn1c(SCCC(C)C)nc2c1c(=O)[nH]c(=O)n2C`, for which the activation is 1.84%. On to `CSCC[C@H](NC(=O)NC1CCCC1)C(=O)O`, for which the activation is 0.42%.

On to `COCc1c(C(=O)OCc2c(C)noc2C)oc2ccccc12`, for which the activation was 2.41%.

Take `COc1ccc(C2OC(=O)CC2C(=O)NC(C)C)cc1` (stereo not given): the activation is -0.27%. As for `CC(C)c1cc(C(N)=O)c(NC(=O)c2cccc(COc3ccc(Br)cc3)c2)s1`, the figure is -1.61%; as for `COc1ccc(CN2CC[C@H]3C=CC[C@@H](C(=O)N4CCOCC4)[C@H]3C2=O)cc1OC`, 1.45%; as for `CN(CC(=O)Nc1c(Cl)cccc1Cl)C(=O)c1ccncc1`, 3.63%. With `COc1cc(F)c(C2=CC(=O)CC(C)(C)C2)cc1F` the figure was 0.01%. For the molecule `Cc1cc(NC(=O)CS(=O)(=O)c2cn(C)c3ccccc23)no1`, the activation is 1.25%.

Take `CCOc1c(Br)cc(/C=C2\C(=O)N(CCC#N)N=C2C)cc1OC`: the activation is 40.1% (active). As for `Cc1ccc(S(=O)(=O)CC(=O)NC(C)c2ccccc2)cc1` (stereo not given), the figure is 4.14%; as for `CCOc1ccc(Oc2c(Cl)cnn(-c3ccc(C)cc3)c2=O)cc1`, 4.6%. As for `CC(=O)Oc1c(C(=O)c2nnc(C)o2)c(=O)n(Cc2ccccc2)c2ccccc12`, the figure is -0.69%. With `COC(=O)c1c(NC(=O)COc2ccc(Cl)cc2Cl)sc2c1CC(C)(C)NC2(C)C` the figure was 6%; with `Cc1oc2cc3oc(=O)ccc3cc2c1C`, -1.91%.

With `CC1(C)Cc2nc3sc4c(SCC(=O)NC(c5ccccc5)c5ccccc5)ncnc4c3cc2CO1`, the activation is 52.8% (active). As for `Cc1ccc(Cn2c(=N)c(S(=O)(=O)c3ccc(C)cc3)cc3c(=O)n4ccccc4nc32)cc1`, the figure is 0.3%.

Consider `Cc1cc(NC(=O)CCC(=O)N(CC(=O)NCC2CCCO2)c2ccccc2)no1` (stereo not given), for which the activation is -2.42%.

As to `O=c1c2ccccc2c(-c2ccc(Br)cc2)nn1Cc1ccccc1`, the activation was 1.66%. With `O=[N+]([O-])c1ccc(CN2CC(N3CC=CC3)CS2(=O)=O)cc1` (stereo not given) the figure was 0.5%. With `O=C1C=CC(=O)N1c1ccc(N2CCCCC2)cc1` the figure was 50.5% (active). As for `Cn1c(=O)c2c(nc(N/N=C/c3cccs3)n2Cc2ccc(Br)cc2)n(C)c1=O`, the figure is 18.6%; as for `CCc1ccc(Oc2coc3cc(O)ccc3c2=O)cc1`, 9.73%. In the case of `CC(C)CCSc1ncnc2c1oc1nc3c(cc12)COC(C)(C)C3`, the activation is -1.1%. As for `CCCc1cc(=O)[nH]c(SCC(=O)c2c(N)n(CC(C)C)c(=O)n(C)c2=O)n1`, the figure is -6.69%; as for `CCOc1ccc(S(=O)(=O)N2CCC(c3ccccc3)CC2)cc1C(=O)O`, 0.54%. As for `c1coc(CCNc2ncnc3ccc(-c4ccc5c(c4)OCO5)cc23)c1`, the figure is 43.1% (active). With `COC(=O)Cc1ccc(OC(=O)C2CCN(S(=O)(=O)c3ccc(OC)c(OC)c3)CC2)cc1` the figure was 3.18%; with `CN(C)CCn1c2c(c(SCC(=O)NCc3ccccc3)nc1=O)CCC2`, 3.93%.

For `COc1ccccc1CNC(=O)CSc1nc(=O)n(Cc2ccncc2)c2c1CCC2`, the activation was 2.8%. With `CCCCN1C(=S)NC[C@@H]1C(C)CC` (stereo not given in full) the figure was -0.8%; with `O=C(/C=C/Sc1ncn[nH]1)c1ccc(Cl)cc1`, 64.8% (active). As for `CCCCOc1ccc(N(CC(=O)NCC2CCCO2)C(=O)CCC(=O)Nc2cc(C)ccn2)cc1` (stereo not given), the figure is 0.77%. As for `COc1ccccc1C(=O)N(C1=NC(C)CS1)c1ccc(Cl)cc1` (stereo not given), the figure is -15.5%. Regarding `CCOC(=O)C(=O)N(Cc1ccccc1)c1ccccc1C(=O)Nc1cc(OC)ccc1OC`, the activation was -11.8%.

Consider `Cc1cc(=O)n2nc(N3CCC(C(=O)Nc4c(F)c(F)c(F)c(F)c4F)CC3)sc2n1`, for which the activation was 0.6%. With `O=C(O)C1CCCN1S(=O)(=O)c1ccc(Br)cc1` (stereo not given) the figure was 3.81%; with `O=C(O)CCSc1nnc(-c2ccccc2)n1-c1ccccc1`, 4.68%; with `CCOC(=O)c1c(C)[nH]c(=S)c(C#N)c1-c1ccccc1`, 49.5% (active). With `Cc1ccc(C(=O)NC(=S)Nc2ccc3[nH]c(=O)[nH]c3c2)cc1C` the figure was -4.45%. As for `Cc1nn(Cc2ccccc2)c(C)c1C(=O)N1CCN(CC(=O)Nc2ccccc2Cl)CC1`, the figure is 4.37%; as for `O=C1CCCCC1Sc1ccc(Cl)cc1[N+](=O)[O-]` (stereo not given), -7.33%; as for `COc1ccc(/C=C/CN2CCN(Cc3ccc(C)cc3)C(CCO)C2)cc1` (stereo not given), 0.4%.

Take `Cc1cccc(NC(=O)C2CCCN2S(=O)(=O)c2ccc(F)cc2)c1C` (stereo not given): the activation is 0.56%.

`Cc1nc(N2CCCC2C(=O)O)c2oc3ccccc3c2n1` (stereo not given): the activation is -1.86%. As for `O=C1/C(=C\c2ccc([N+](=O)[O-])cc2)CS(=O)(=O)C/C1=C/c1ccc([N+](=O)[O-])cc1`, the figure is 43.4% (active); as for `COc1ccc(C#CCNCc2ccc(OC)cc2OC)cc1`, -0.15%. Consider `CCC(=O)Nc1c(C)n[nH]c1C`, for which the activation was -1.11%. As for `CC1CCCC(N2CCN(C(=O)c3ccc(F)cc3)CC2)C1` (stereo not given), the activation is 5.28%. With `CCc1nc2c(OCc3cccc(OC)c3)cccn2c1N(C)C(=O)C(C)C` the figure was -2.25%; with `Cc1ccc(S(=O)(=O)NNC(=S)NC(C)(C)C)cc1`, 4.04%. With `Cc1noc(C)c1COc1cccc(C(=O)Nc2cccnc2)c1` the figure was -4.16%; with `COc1ccccc1-n1nnnc1S(=O)(=O)Cc1ccc(Cl)cc1`, 0.71%; with `COc1cc(CNc2ncn[nH]2)ccc1OCc1ccccc1C`, 0.42%. With `CCOc1ccc(-n2cnc3c(=O)[nH]c(N)nc32)cc1`, the activation was 23%. As for `COc1ccc(C(CC(=O)c2ccccc2)S(=O)(=O)c2ccccc2)cc1` (stereo not given), the figure is -10.5%. With `O=C(NCCc1ccccc1)c1c[nH]c2ccc(F)cc2c1=O` the figure was 1.93%; with `CC[C@H](C)[C@@H](C(=O)N1CCNCC1)n1cc([C@@H](N)Cc2ccc(O)cc2)nn1`, -0.45%; with `COc1ccc(CCNC(=O)COc2ccc3c(c2)OCO3)cc1`, -3.12%. Take `O=C(c1ccc(CS(=O)Cc2ccccc2Cl)o1)N1CCN(c2ccccc2)CC1` (stereo not given): the activation is -8.64%. Consider `CCN(CC(=O)Nc1cc(Cl)ccc1C)C(=O)CSCc1ccc(C)cc1`, for which the activation is -0.6%. With `Cc1ccc(Cl)cc1NC(=O)COC(=O)C1CCCCC1` the figure was 4.33%; with `CC(C)(CNC(=O)Cc1ccc(Cl)cc1Cl)N1CCOCC1`, 1.34%.

Take `CC1CCC(N2CC(=O)N(Cc3ccc4c(c3)OCO4)C(c3ccc(F)cc3)C2=O)CC1` (stereo not given): the activation is -15.6%.

For `C[C@@H](Nc1nc(-c2ccccc2)nc2c1oc1ccccc12)C(=O)O`, the activation is -3.4%. With `CCOc1ccc(NC(=O)CSc2ncnc3c2sc2ccccc23)cc1` the figure was 38.7%; with `Cc1[nH][nH]c(=O)c1C(c1ccc(-c2ccc(Cl)cc2)o1)c1c(C)[nH][nH]c1=O`, 3.79%.

Turning to `Cc1cccc(Cn2c(N3CCN(c4ccccc4)CC3)nc3c2c(=O)n(C)c(=O)n3C)c1`, the activation is -29%. With `COc1ccc(C2CC(c3ccccc3)=NN2C(=O)c2ccc(Cl)c([N+](=O)[O-])c2)cc1` (stereo not given) the figure was 69.5% (active); with `O=c1[nH]c2c(c(=O)n1-c1ccccc1)CCO2`, -0.17%.

For the molecule `CSc1sc(C(=O)NNC(=O)c2ccc(Cl)cc2)c2c1C=CCC2`, the activation is -1.84%. As for `COC(=O)[C@@H](NC(=O)Nc1cc(Cl)ccc1C)C(C)C`, the activation was 4.54%. With `CCOC(=O)c1cccc(NC(=O)C2CCCN(S(=O)(=O)c3cnc[nH]3)C2)c1` (stereo not given) the figure was 1.55%; with `COc1ccc(CCNC(=O)CSc2nc3c([nH]2)c(=O)n(C)c(=O)n3C)cc1`, -1.99%.

For `Cc1nc(Cl)c2oc3ccccc3c2n1`, the activation was 41.1% (active). With `CC(=O)Nc1cc(-c2ccccc2N(C)C)cn2c(-c3ccc(F)c(Cl)c3)cnc12` the figure was 3.6%. As for `O=C(CN1C2CCC1CC(NC(=O)C1CC1)C2)NCc1ccccc1` (stereo not given), the figure is 0.13%; as for `CN(C)CCN=c1cc(-c2ccccc2)oc2ccc(Cl)cc12`, 1.39%; as for `CCOc1ccccc1NC(=O)C1CCC(CNc2c(N3CCOCC3)c(=O)c2=O)CC1` (stereo not given), 0.11%. As for `NC(N)=NCCCc1cn(CC(=O)N2CCNCC2)nn1`, the figure is -2.97%; as for `CS(=O)(=O)c1ccc2nc(NC(=O)c3ccc(N4CCCC4=O)cc3)sc2c1`, 62.2% (active); as for `CN(C)CCCn1c(SCCN2C(=O)c3ccccc3C2=O)nc2ccccc2c1=O`, -1.16%.

`O=C1CC[C@@H](COc2ccc3[nH]cc(-c4ccccc4)c3c2-c2ccccc2)N1`: the activation was 2.69%. With `COCCCN1C(=O)C(=O)/C(=C(/O)c2ccc(S(=O)(=O)N3CCOCC3)cc2)C1c1ccc(F)cc1` (stereo not given) the figure was 1.53%; with `CC(C)COC(=O)n1c(=O)oc2ccc(S(=O)(=O)N3CCCCC3)cc21`, 0.62%.

`COc1ccc2occ(C(=O)c3ccc(N=C(C)N(C)C)cc3)c2c1`: the activation is -4.34%. Take `C=CCN1C(=O)[C@@H](CC(=O)NCCCCc2ccccc2)[C@]2(C(=O)OCC)CCCCC/C=C/12`: the activation was 3.65%. As for `COc1ccc(N(CC(=O)NCC2CCCO2)C(=O)CCC(=O)Nc2nccs2)c(OC)c1` (stereo not given), the figure is 4.75%; as for `Cc1ccccc1CN(c1ccc(C(=O)NCC2CCCO2)cc1)S(C)(=O)=O` (stereo not given), 2.8%; as for `COC(=O)Nc1ccc(S(=O)(=O)N2CCN(CCN3C(=O)C4C5C=CC(C5)C4C3=O)CC2)cc1` (stereo not given), -1.89%. With `CCn1c(CSc2nc(C)cc(C)n2)nnc1SCC(N)=O`, the activation was -2.17%. With `CCC(=O)N1CCC(C)(C(=O)Nc2cc(OC)c(OC)c(OC)c2)C1` (stereo not given), the activation is 0.68%. As for `Cc1cc(C)nc(NC(=O)Nc2ccccc2C(F)(F)F)n1`, the figure is 9.79%; as for `Cc1ccc(S(=O)(=O)N2C[C@@H]3CCCC[C@@H]3[C@@H](C)[C@H]2c2cn(Cc3ccccc3)c3ccc(F)cc23)cc1`, 3.1%. As for `CC1CN/C(=C\C(=O)c2ccc(Br)cc2)C(=O)N1` (stereo not given), the figure is 45.4% (active); as for `CN(C)/C(=N\OC(=O)c1ccccc1)c1nonc1N`, -2.63%. With `C#CCN([C@H](C(=O)OC)C(C)CC)S(=O)(=O)c1ccccc1Br` (stereo not given in full) the figure was -4.19%; with `CCCCOc1ccc(NC(=O)[C@@H]2CCCN2C(=O)C2CCN(S(=O)(=O)c3ccc(C)cc3)CC2)cc1`, 2.31%.
